Results reported in the supplement of paper PMC6555819.

What was measured:
Assay in all cases: PBM binding z-score (relative to random genomic background probes); higher = stronger binding; sequences stand for … in GC…GCGATTGACAGCGTAGAATGAAGG
[1] = tested on: FXR:RXRa (NR concentration 270 nM, RXRa partner concentration 90 nM)
In short: (§1)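 Scanned fluorescence from custom Agilent 4×180K protein-binding microarrays was regression-normalized. Binding z-scores use random background probes as reference. Ligand-free nuclear receptor dimers were incubated on the arrays for 1 h and detected with antibodies against each partner (one per run).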

[2] = tested on: LXRa:RXRa (NR concentration 270 nM, RXRa partner concentration 90 nM)
In short: as §1

[3] = tested on: LXRa homodimer (NR concentration 270 nM)
In short: as §1

[4] = tested on: LXRb:RXRa (NR concentration 270 nM, RXRa partner concentration 90 nM)
In short: as §1

[5] = tested on: LXRb homodimer (NR concentration 270 nM)
In short: as §1

[6] = tested on: PPARa:RXRa (NR concentration 270 nM, RXRa partner concentration 90 nM)
In short: as §1

[7] = tested on: PPARg:RXRa (NR concentration 180 nM, RXRa partner concentration 90 nM)
In short: as §1

[8] = tested on: PPARg:RXRa 270nM:90nM, anti-RXR (NR concentration 270 nM, RXRa partner concentration 90 nM)
In short: as §1

[9] = tested on: PPARg:RXRa 30nM:10nM, anti-RXR (NR concentration 30 nM, RXRa partner concentration 10 nM)
In short: as §1

[10] = tested on: PPARg:RXRa 90nM:30nM, anti-RXR (NR concentration 90 nM, RXRa partner concentration 30 nM)
In short: as §1

[11] = tested on: PPARg:RXRa DBDmut IVT, anti-RXR (DBD mutation: RXRa K156A/R161A, NR concentration 270 nM, RXRa partner concentration 90 nM)
In short: as §1

[12] = tested on: PPARg:RXRa IVT, anti-PPARg (NR concentration 270 nM, RXRa partner concentration 90 nM)
In short: as §1

[13] = tested on: PPARg DBDmut:RXRa IVT, anti-PPARg (DBD mutation: PPARg1 K132A/R137A, NR concentration 270 nM, RXRa partner concentration 90 nM)
In short: as §1

[14] = tested on: PPARg DBDmut IVT, anti-PPARg (DBD mutation: PPARg1 K132A/R137A, NR concentration 270 nM)
In short: as §1

[15] = tested on: PPARg homodimer (NR concentration 180 nM)
In short: as §1

[16] = tested on: PXR:RXRa (NR concentration 270 nM, RXRa partner concentration 90 nM)
In short: as §1

[17] = tested on: PXR homodimer (NR concentration 270 nM)
In short: as §1

[18] = tested on: RARa:RXR (NR concentration 270 nM, RXRa partner concentration 90 nM)
In short: as §1

[19] = tested on: RARa homodimer (NR concentration 270 nM)
In short: as §1

[20] = tested on: RARb:RXRa (NR concentration 270 nM, RXRa partner concentration 90 nM)
In short: as §1

Row | Sequence | PBM binding z-score [1] | PBM binding z-score [2] | PBM binding z-score [3] | PBM binding z-score [4] | PBM binding z-score [5] | PBM binding z-score [6] | PBM binding z-score [7] | PBM binding z-score [8] | PBM binding z-score [9] | PBM binding z-score [10] | PBM binding z-score [11] | PBM binding z-score [12] | PBM binding z-score [13] | PBM binding z-score [14] | PBM binding z-score [15] | PBM binding z-score [16] | PBM binding z-score [17] | PBM binding z-score [18] | PBM binding z-score [19] | PBM binding z-score [20]
1 | TCTTGTAAATCAGCAGGTTAAGAAAGCTGGCCAA | 0.256 | 0.519 | -0.233 | 0.511 | -0.113 | 0.935 | -0.661 | 1.45 | 3.06 | 2.45 | 1.8 | -0.234 | -0.435 | -0.222 | 0.0187 | 0.477 | -0.284 | 0.789 | 0.26 | 0.224
2 | CGAACAAGGTCAAGGACAGTGAATCTCCGCACGC | 7.13 | 5.06 | 0.53 | 3.78 | 0.377 | 5.74 | 5.98 | 5.82 | 2.42 | 4.59 | 4.85 | 4.49 | 1.31 | 0.251 | 2.38 | 3.97 | 0.628 | 4.74 | 0.971 | 5.2
3 | CCTTACGAGTCAAGGTTATAGCACGGGTGGTACG | 0.585 | 0.946 | -0.0296 | 0.739 | 0.332 | 1.28 | 0.716 | 0.135 | -0.0857 | -0.0269 | -0.121 | 0.156 | -0.0742 | -0.146 | 1.14 | 0.823 | 0.506 | 0.888 | 0.784 | 1.07
4 | CAAACTAGGTCAAGAGGTAAAAGTCCGCTTCCCG | 4.11 | 3.15 | 0.451 | 2.2 | 0.356 | 5.2 | 8.8 | 7.58 | 5.87 | 7.82 | 8.5 | 8.39 | 6.02 | 5.32 | 3.74 | 1.92 | 0.28 | 3.43 | 0.988 | 4.19
5 | ACTTACGGGTCCACGAGGTTATAGCACGCGTATA | 0.87 | 0.822 | 0.478 | 1.39 | 0.189 | 1.6 | 1.01 | 0.696 | 0.165 | 0.469 | 0.0725 | 0.67 | 0.473 | 0.278 | 0.407 | 1.48 | 1.01 | 1.8 | 0.384 | 1.15
6 | TCTCGGAGGACACGAAGGTCAGAGATTTCCAGAG | 1.38 | 0.932 | 0.277 | 1.25 | -0.387 | 1.83 | 0.75 | 1.93 | 2.37 | 2.23 | 1.66 | 1.24 | -0.127 | -0.972 | 1.21 | 1.86 | 1.02 | 2.11 | -0.144 | 3.4
7 | GCTATTAGTAGAAAGGGCAACCGAATGATTCTCG | -0.219 | 0.182 | -0.00158 | 0.187 | -0.195 | 1.42 | 2.17 | 3.71 | 1.81 | 3.54 | 0.164 | 0.803 | 0.319 | 0.449 | 1.28 | 0.256 | -0.0739 | 0.703 | 1.09 | 1.96
8 | AGAATGAGTTTAAGATCAGGGAAACAGAATACAT | -0.0291 | -0.0527 | -0.102 | -0.0907 | -0.243 | -0.0432 | 0.814 | -0.0778 | 0.203 | 0.0165 | -0.319 | -0.227 | 0.514 | 0.367 | 0.191 | 0.341 | 0.729 | 0.163 | 0.965 | 0.406
9 | TCATATAGGTGAACAGGTGAAAGTCCGTAAGTTA | 1.35 | 1.14 | 0.444 | 1.22 | 0.00841 | 3.47 | 4.77 | 4.6 | 4.3 | 4.44 | 6.52 | 6.31 | 1.63 | 1.36 | 1.1 | 1 | 0.638 | 1.46 | 0.907 | 1.64
10 | CCGACTGGGCCAAAAAGGTCATTGATGCCGATAA | 3.41 | 4.25 | 2.8 | 3.93 | -0.421 | 4.53 | 2.35 | 3.47 | 0.713 | 2.22 | 1.65 | 2.62 | -1.21 | -1.08 | 2.17 | 4.5 | 1.95 | 4.92 | 0.897 | 3.9
11 | TCTTTTAGATCAAGCAGGTTAAGAAAGCCTGAGT | 0.715 | 0.67 | -0.177 | 0.588 | 0.409 | 1.02 | -0.669 | 1.68 | 3.39 | 2.56 | 1.41 | 0.619 | 0.997 | 1.17 | -0.29 | 0.774 | 0.132 | 0.889 | -0.0558 | 0.269
12 | CAGACTGGGGCATAAGGTTACCATAAGCCAGCCC | 0.722 | 2.35 | -0.275 | 1.27 | -0.727 | 2.55 | 3.37 | 3.96 | 2.09 | 3.72 | 4 | 4.18 | -0.272 | -0.433 | 0.704 | 0.652 | -0.537 | 1.59 | -0.341 | 1.66
13 | GCGACTGGGGCAAAGTAGGTTACCATAAGGTTGG | 0.147 | 0.172 | -0.28 | 0.557 | -0.493 | 2.29 | 2.59 | 3.18 | 0.758 | 2.3 | 5.3 | 5.17 | -0.411 | -0.49 | -0.0778 | 0.322 | -0.231 | 0.681 | -0.558 | 1.21
14 | CCTTACGGCTCACGAGGTTATAGCACGACGAGCG | 0.307 | 0.723 | 0.155 | 0.376 | -0.33 | 0.625 | 0.887 | 0.128 | -0.0191 | 0.0892 | -0.0471 | -0.209 | -0.288 | 0.282 | 0.161 | 0.289 | 0.226 | 0.918 | 0.403 | 0.347
